Source: PubChem BioAssay AID1851 (National Center for Advancing Translational Sciences (NCATS), 2009)
The campaign covered roughly 16,000 compounds. About 5,700 (36%) were called active. Another 24% or so got no clear call; they are omitted. The list shows a part of the results. Unmarked numbers belong to inactive results. Calls come from the whole dose curve; as a rule, active = well fitted curve in the direction sought with a large enough effect; inconclusive = small, poorly fitted or top-dose-only effect, or effect the other way; inactive = no such curve, though single readings can be large or run the other way.

Target: Cytochrome P450 1A2 (Homo sapiens) (UniProt P05177)
Sequence (P05177 whole entry, looked up): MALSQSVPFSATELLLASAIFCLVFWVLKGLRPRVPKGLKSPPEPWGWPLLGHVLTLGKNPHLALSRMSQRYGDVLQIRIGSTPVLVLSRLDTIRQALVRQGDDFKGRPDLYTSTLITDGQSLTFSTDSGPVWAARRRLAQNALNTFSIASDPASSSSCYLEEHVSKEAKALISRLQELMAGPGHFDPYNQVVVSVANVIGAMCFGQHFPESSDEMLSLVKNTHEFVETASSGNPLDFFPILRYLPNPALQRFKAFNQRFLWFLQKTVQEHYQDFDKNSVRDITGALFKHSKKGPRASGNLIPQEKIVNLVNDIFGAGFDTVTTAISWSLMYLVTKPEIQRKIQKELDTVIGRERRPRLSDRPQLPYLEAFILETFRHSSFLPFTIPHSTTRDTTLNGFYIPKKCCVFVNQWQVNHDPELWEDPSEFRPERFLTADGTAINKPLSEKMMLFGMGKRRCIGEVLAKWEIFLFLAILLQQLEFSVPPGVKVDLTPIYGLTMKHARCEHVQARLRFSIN
Experiment: Cytochrome panel assay with activity outcomes
Details: recombinant CYP, pro-luciferin dealkylation, luminescence, p450-cyp1a2; series mostly up to 57.1 µM; activity, negative = inhibition: at the top concentration
% is set by controls: 0 for no effect and ±100 for the full control effect.

Row | SMILES | activity, negative = inhibition | AC50
1 | C/C(=C\C=C/[C@@H](C)C(=O)O)[C@H]1CN[C@H](C(=O)O)[C@@H]1CC(=O)O | -14.8% | 
2 | Clc1ccc([C@@H]2C[C@H]3CC[C@@H]2N3)cn1 | -20.5% | 
3 | CC(C)(C)c1cc(C=C(C#N)C#N)cc(C(C)(C)C)c1O |  | 10 µM (active)
4 | CC(C)CCn1c(N)c(C(=O)NCc2cccs2)c2nc3ccccc3nc21 |  | 2.24 µM (active)
5 | CC(=Nc1c(C)n(C)n(-c2ccccc2)c1=O)c1c(O)n(Cc2ccccc2)c(=O)[nH]c1=O | -6.48% | 
6 | c1ccc(CCCCN2CCC(c3ccccc3)CC2)cc1 |  | 15.8 µM (active)
7 | COC(=O)[C@H]1[C@H](c2ccccc2)C(=O)[C@@]2(O)c3ccccc3O[C@@]12c1ccccc1 | -5.65% [at 11.4 µM] | 
8 | O=C(Oc1ccccc1)N1CCC2(CCCN(C(c3ccccc3)c3ccccc3)C2)CC1 | 6.99% | 
9 | Cc1noc(C)c1C(=O)N1CCC2(CCCN(CC(C)C)C2)CC1 | -17.1% | 
10 | CC(C)[C@H](CO)Nc1nc(Nc2cccc(Cl)c2)c2ncn(C(C)C)c2n1 |  | 0.316 µM (active)
11 | Nc1nc(N)c(N=Nc2ccc([As](=O)(O)O)cc2)c(=O)[nH]1 | -14.9% [at 2.29 µM] | 
12 | O=C(Oc1ccccc1)N1CCC2(CCCN(Cc3ccccc3)C2)CC1 | -22.8% | 
13 | Cc1cc(C)cc(NC(=S)NC2CC3CCC(C2)N3Cc2ccco2)c1 (configuration not stated) | -11.6% | 
14 | CCN(CC)C(=O)N[C@H]1C[C@H]2c3cccc4[nH]cc(c34)C[C@@H]2N(C)C1 | -12.5% | 
15 | CCC1(CCSC(=N)N)C(=O)NC(=O)NC1=O | -10.9% [at 2.29 µM] | 
16 | CC(=O)OCC(=O)[C@@H]1CC[C@H]2[C@H]3CC[C@H]4C[C@@H](O)CC[C@]4(C)[C@@H]3C(=O)C[C@@]12C | -3.59% [at 25.6 µM] | 
17 | C#CCN(C)[C@H](C)Cc1ccccc1 |  | 12.6 µM (active)
18 | Cc1ncsc1CCCl |  | 31.6 µM (active)
19 | CO[C@@H]([CH2][Hg])CN1C(=O)c2ccccc2S1(=O)=O.Cn1c(=O)c2nc[nH]c2n(C)c1=O | -22% [at 2.29 µM] | 

Row | SMILES | activity, negative = inhibition | AC50
20 | CCC(=Nc1cc(OC)ccc1OC)c1c(O)[nH]c(=O)[nH]c1=O |  | 14.1 µM (active)
21 | C[As+](C)(c1ccc(Br)c([N+](=O)[O-])c1)c1ccc(Br)c([N+](=O)[O-])c1.O=[N+]([O-])O | -12.7% [at 11.4 µM] | 
22 | C=CCn1c(O)c(C(C)=NCCCN2CCOCC2)c(=O)[nH]c1=O | -14.8% | 
23 | CCCCCCCC/C=C\CCCCCCCC(N)=O |  | 6.31 µM (active)
24 | CCOP(=O)(OCC)C(NC(=O)C(Cl)Cl)C(Cl)(Cl)Cl (configuration not stated) | -3.49% | 
25 | C[C@@]12CCC(=O)C=C1C=C[C@H]1[C@H]3CC[C@](O)(CCC(=O)O)[C@]3(C)CC[C@@H]12 | -8.24% [at 25.6 µM] | 
26 | CC(=O)OC1=CC2=CC[C@H]3[C@H]4CCC(=O)[C@@]4(C)CC(=O)[C@]3(S)[C@]2(C)CC1 | -9.43% [at 2.29 µM] | 
27 | CN1[C@@H]2CCC[C@H]1CC(=O)C2 | -13.3% [at 25.6 µM] | 
28 | CO[C@@H](C)[C@](O)(C(=O)OCC1=CCN2CC[C@@H](O)[C@H]12)C(C)C | -7.03% [at 25.6 µM] | 
29 | CCCCCCCCCCCCCC(=O)O[C@H]1[C@@H](C)[C@@]2(O)[C@@H](C=C(CO)C[C@]3(O)C(=O)C(C)=C[C@@H]23)C2C(C)(C)[C@]21OC(C)=O (some centres not stated) | -12.3% | 
30 | O=C(Oc1ccccc1)N1CCC2(CCN(Cc3nccs3)CC2)CC1 | -4.58% | 
31 | CC(C)(C)CC(=O)NC(=S)Nc1ccccc1C(F)(F)F |  | 11.2 µM (active)
32 | O=C(c1ccccc1F)c1cn(Cc2ccccc2)c2ccccc12 |  | 7.08 µM (active)
33 | CP(=O)(O)C1=CCNCC1 |  | inactive
34 | O=C(Nc1cccc(F)c1)N1CC2(CCNCC2)C1 | -5.1% | 
35 | CC(C)NP(=O)(NC(C)C)OP(=O)(NC(C)C)NC(C)C | 5.14% | 
36 | CC(=NCCN1CCOCC1)c1c(O)n(Cc2ccccc2)c(=O)[nH]c1=O | -26.8% | 
37 | NC[C@@H](O)CSP(=O)(O)O | -2.54% [at 11.4 µM] | 
38 | CN(C)CCCc1c[nH]c2ccccc12 | -12.5% [at 11.4 µM] | 

Row | SMILES | activity, negative = inhibition | AC50
39 | COC(=O)c1cc2c(cn1)[nH]c1ccccc12 |  | 0.631 µM (active)
40 | CCN1C[C@]2(COC)CC[C@H](O)[C@@]34[C@@H]5C[C@H]6[C@@H](OC)[C@H]5[C@](O)(C[C@@H]6OC)[C@@](O)([C@@H](OC)[C@H]23)[C@@H]14 | 0.799% [at 25.6 µM] | 
41 | C[N+](C)(C)CC#CCN1CCCC1=O |  | inactive
42 | CC(O)(CS(=O)(=O)c1cccc(C(F)(F)F)c1)C(=O)Nc1cccc(C(F)(F)F)c1 (configuration not stated) | -28.1% | 
43 | CC(C)(O/N=C(\C(=O)N[C@@H]1C(=O)N2C(C(=O)[O-])=C(C[n+]3ccccc3)CS[C@@H]12)c1csc(N)n1)C(=O)O | -8.23% [at 25.6 µM] | 
44 | Cc1ccc(-c2nc3ccccc3c(=O)n2-c2ncccc2C)cc1 | -12.2% | 
45 | O=C(Nc1ccccc1)N1CCC2(CC1)CCN(C(=O)Oc1ccccc1)CC2 | -16.7% | 
46 | CCn1c(O)c(C(c2ccccn2)c2c(O)n(CC)c(=S)[nH]c2=O)c(=O)[nH]c1=S | 8.62% | 
47 | Oc1ccc([C@H](O)[C@@H]2CCCCN2)cc1O | -3.47% [at 11.4 µM] | 
48 | O=c1[nH]c(=O)n(CCC2=CCCCC2)c(O)c1C=Nc1cccc(F)c1 | -0.302% | 
49 | c1ccc(N2CCC3(CCNCC3)CC2)cc1 | -18.3% | 
50 | N[C@@H]1CCc2cc(O)c(O)cc2C1 | -3.23% | 
51 | C[C@]1(O)CC[C@H]2[C@@H]3[C@@H](O)CC4=CC(=O)CC[C@@]4(C)[C@H]3CC[C@]21C | 1.44% [at 2.29 µM] | 
52 | CCC12C=CCN3CCC4(c5cc(Br)c(OC)cc5N(C)C4C(O)(C(=O)OC)C1OC(C)=O)C32 (configuration not stated) |  | inactive
53 | CC(C)[C@@]1(NC(=O)[C@@H]2C[C@H]3c4cccc5[nH]cc(c45)C[C@@H]3N(C)C2)O[C@]2(O)[C@H]3CCCN3C(=O)CN2C1=O | -12.6% [at 25.6 µM] | 
54 | CCN1CCN(c2ccc(NC(=O)C(C)C)cc2Cl)CC1 | -5.66% | 
55 | CC[C@H](C)C(=O)O[C@@H]1[C@H](O)[C@@H]2[C@H](CN3C[C@@H](C)CC[C@@H]3[C@@]2(C)O)[C@@H]2C[C@@]34O[C@@]5(O)[C@@H](OC(=O)[C@](C)(O)CC)CC[C@@]3(C)[C@H]5[C@H](OC(C)=O)[C@@H](OC(C)=O)[C@H]4[C@]12O | -4.04% [at 25.6 µM] | 
56 | C[C@@H]1OC=C2[C@@H](O)[C@H]3O[C@H]3C(=O)[C@@]23[C@H]1[C@H]1C2=C([C@@H](O)[C@H]4O[C@@H]4C2=O)[C@@H]3O[C@@H]1C | 2.27% [at 11.4 µM] | 
57 | C[C@H](Br)CN(C[C@H](C)Br)c1ccc2c(c1)Cc1ccccc1-2 |  | 3.16 µM (active)
